In PubChem BioAssay AID1117319 (Southern Research Institute, 2015):
“And” between values parts separate entries of the source, which are not always exact repeats. Equal values may be shown once. The whole screen tested about 260,000 compounds, of which about 1,500 (0.58%) were called active. Inconclusive results (about 5%) are left out.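 Rule for the calls: active = inhibition above a set limit at one or more doses, reproduced on every date tested; inconclusive = results disagree between test dates, or hit never tested in dose response; inactive = the rest.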 A selection follows. Results with a measured potency or affinity are listed apart.

target: Virion infectivity factor (Human immunodeficiency virus type 1 group M subtype B (isolate BH10)) + Virion infectivity factor (Human immunodeficiency virus type 1 group M subtype B (isolate BRU/LAI)) + Virion infectivity factor (Human immunodeficiency virus type 1 group M subtype B (isolate PCV12)) + Virion infectivity factor (Human immunodeficiency virus type 1 group M subtype B (isolate HXB2)) + DNA dC->dU-editing enzyme APOBEC-3G (Homo sapiens) (UniProt P69720+P69721+P69722+P69723+Q9HC16); assay: inhibitors of Vif binding to APOBEC3G peptide, primary screen, biochemical, TR-FRET, GST-Vif 1-94, biotin-A3G peptide, dose response retest (AID 1117319); conditions: stronger effect = higher value;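 note: Vif residues 1-94 fused to GST binding biotinylated APOBEC3G peptide 110-148; 0% = full assay without inhibitor and 100% = GST in place of GST-Vif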

inhibition, inactive:
CC(C)(C)c1ccc(OCCC(=O)OCC(=O)Nc2ccc(N3CCOCC3)cc2)cc1 -3.5%
O=Nc1c(O)ccc2cc(S(=O)(=O)O)ccc12 24.3%
O=P(c1ccccc1)(c1ccccc1)c1cc(S(=O)(=O)O)ccc1O 26.4%
Nc1cc(S(=O)(=O)O)cc2ccc(S(=O)(=O)O)cc12 0.1%
O=C(O)c1cc(S(=O)(=O)O)ccc1O 9.92%
COc1ccc(C)cc1-n1c(C)cc(C=O)c1C -0.15%
c1ccc(Cn2ncc3ccccc32)cc1 23.7%
Cc1cc([N+](=O)[O-])nn1CC(=O)N/N=C/c1ccccc1Br -3.16%
COC(=O)c1ccc(C(=O)OC)c(NC(=O)CCC(=O)O)c1 17.1%
Cc1nc2ccc(NC(=O)Cc3ccccc3F)cc2s1 13.4%
Cc1nc2ccc(NC(=O)Cc3ccsc3)cc2s1 -2.69%
Cc1ccnc(NS(=O)(=O)c2ccc(NC(=O)Cc3ccccc3)cc2)n1 4.16%
Cc1cc(NS(=O)(=O)c2ccc(NC(=O)Cc3cccs3)cc2)no1 -3.09%
COC(=O)c1cc(OC)c(OC)cc1NC(=O)Cc1cccs1 10.3%
O=C(Cc1cccs1)Nc1ccc(S(=O)(=O)Nc2ncccn2)cc1 26.2%
Cc1cc(NC(=O)CCCC(=O)NCc2cccs2)no1 10.9%
COc1ccc(OC)c(-c2nc(C(N)=O)c3[nH]c(=O)n(-c4ccc(F)cc4)c3n2)c1 -0.73%
NNC(=O)c1nc(-c2cccc(-n3cccc3)c2)no1 2.13%
CC(=O)Nc1ccc(C(=O)COC(=O)CCc2ccccc2)c(F)c1 -7.82%
FC(F)(F)c1cnc(-n2cc[nH]c2=S)c(Cl)c1 -3.85%
CCCCN=C1NC(=O)C(CC(=O)NCCc2ccc(OC)cc2)S1 (stereo unspecified) 21.5%
CCOc1ncccc1C(=O)NCCN1C(=O)S/C(=C/c2cccs2)C1=O 17.3%
Cc1nc(Nc2ccccc2)c2oc3ccc(Cl)cc3c2n1 -10.6%
Cc1ccc(NC(=O)c2cc(-c3ccc(C)o3)nc3ccccc23)cc1 20.7%
Cc1ccc(-c2cc(C(=O)Nc3ccccc3C)c3ccccc3n2)o1 0.87%
CCc1c(C(=O)OC)nnc2cc(C)nn12 -2.39%
COc1ccc(SCC(=O)Nc2ccc(N3CCN(C)CC3)c(F)c2)cc1 -1.67%
CC(=O)c1c(C)[nH]c(C(=O)OCC(=O)NCC(C)C)c1C -6.38%
CNC(=O)COC(=O)c1[nH]c(C)c(C(C)=O)c1C 1.68%
CCOC(=O)c1c(C)[nH]c(C(=O)OCC(=O)N2CCN(S(=O)(=O)c3ccc(C)cc3C)CC2)c1C -6.76%
Cc1[nH]ccc(=O)c1Oc1ncc(C(F)(F)F)cc1Cl -2.35%
Cc1ccc(-c2nn(Cc3ccccc3)cc2/C=C/C(=O)O)cc1C -3.26%
COc1ccc(OC)c(C(c2nnnn2C2CCCC2)N2CCN(c3ccccc3F)CC2)c1 (stereo unspecified) -6.38% and 2.54%
COc1ccc(C)cc1NC(=O)C(C)N(c1ccc(C)cc1)S(C)(=O)=O (stereo unspecified) -0.78%
CCC(CC)C(=O)N1CC(=O)Nc2ccc(F)cc2C1c1ccccc1 (stereo unspecified) -0.74%
COc1cccc(/C=C2\SC(=S)N(c3cccnc3)C2=O)c1OC -3.12%
O=C1/C(=C\c2ccc(O)cc2)SC(=S)N1c1cccnc1 1.44%
O=C(O)CN1C(=O)/C(=C\C(Br)=C\c2ccccc2)SC1=S 8.8%
COc1cc(/C=C2\SC(=N)N(c3ccc4c(c3)OCO4)C2=O)cc(OC)c1O 2.68%
CC(/C=C1\SC(=S)N(CC(=O)N2CCN(c3ccccc3)CC2)C1=O)=C\c1ccccc1 25.6%
Cc1ccc(N2C(=O)/C(=C/c3ccco3)SC2=S)cc1 -7.25%
COc1ccc(CCN2C(=O)/C(=C\c3ccco3)SC2=S)cc1OC 0.31%
N=C1S/C(=C\c2cccc3ccccc23)C(=O)N1c1ccc(F)cc1 -3.83%
C[C@H](O)[C@@H]1C(=O)N2CCc3ccc(N4CCOCC4)cc3[C@@H]2C[C@@H]1N(C)S(=O)(=O)c1ccccc1 -8.52%
CN1C(=O)C(N=Nc2ccccc2C(=O)O)N(C)C1=S (stereo unspecified) 30.3%
Cc1ccc(SCC(=O)N(C)CC(=O)Nc2cccc(F)c2)cc1 0.72%
COc1cccc(-n2c(SC)nnc2-c2cnccn2)c1 -0.18%
CCN(CC(=O)Nc1cc(Cl)ccc1C)C(=O)c1ccc2c(=O)n3c(nc2c1)CCC3 2.7%
CN(C)Cc1cn(CCC(=O)O)c2ccccc12 -3.96%
O=C1OC/C(=C(/O)c2ccc(Cl)cc2)C1=O -8.18%
O=C1/C(=C/c2cccnc2)SC(=S)N1c1ccccc1 8.11%
Cc1ccc(/C=C2\SC(=S)N(c3cccnc3)C2=O)cc1 21.1%
O=C1/C(=C/c2cccs2)SC(=S)N1c1ccccc1 -6.53%
O=C(O)c1ccc(/C=C2/SC(=S)N(Cc3ccccc3)C2=O)cc1 -0.52%
Cc1cccc(N2C(=O)/C(=C/c3cccnc3)SC2=S)c1 -1.54%
Cc1ccc(/C=C2\SC(=S)N(Cc3ccccc3)C2=O)o1 29.5%
Cc1nn(C)c(C(=O)NNC(=S)Nc2ccc(F)cc2)c1[N+](=O)[O-] -3.65%
CCn1cnc2cc(NC(=O)c3ccc(C)cc3)ccc21 -2%
COCCn1c(SCC(=O)N2CCCc3ccccc32)nc2cccnc21 -1.26%
C/C(=N\S(=O)(=O)c1ccc(C)cc1)NC(=S)Nc1ccccc1 -0.88%
Cc1ccsc1C(=O)OCC(=O)Nc1cccc(S(=O)(=O)N2CCOCC2)c1 2.2%
